This note sets out measurements from PubChem BioAssay (NCATS).

Inconclusive results are not listed. A call without a number means that no potency is given here. Calls of active or inactive are those of the source. Calls follow the shape of the dose curve; as a rule, active = well fitted inhibition curve with a large enough effect; inconclusive = small, poorly fitted or top-dose-only effect; inactive = no such curve, though single readings can be large or run the other way.

The test system of assay [1] is Zika virus NS2B-NS3 protease (unlinked complex). The assay can be described thus: Primary screen GU Rhodamine qHTS for Zika virus inhibitors: Unlinked NS2B-NS3 protease assay (AID 1347159). Also: nearly all actives have a fitted effect of over 60% in size. In outline:
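Percent inhibition derives from the 15-min fluorescence change (ex 480, em 540 nm), normalized to no-enzyme and no-inhibitor wells. Reactions contained 25 nM NS2B-NS3 complex and 1.5 microM substrate in 10 mM Tris-HCl pH 8.0.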
A general note: qHTS replaces the single test concentration by a dilution series.

For assay [2], the system named is Zika virus NS2B-NS3 protease (linked construct). The assay can be described thus: Primary screen NINDS Rhodamine qHTS for Zika virus inhibitors (AID 1347160). Also: nearly all actives have a fitted effect of over 55% in size. In outline: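 In 10 mM Tris-HCl pH 8.0 containing 0.01% Tween 20, linked NS2B-NS3 protease (25 nM final) is exposed to test compounds for 15 min. Cleavage of 1.5 microM Rhodamine110 substrate is tracked by fluorescence over 15 min.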

As for `CCC(C)CNCC(=O)N1CCc2sccc2C1COc1cccc(C)c1` (stereo not given), the Potency result in assay [1] and in assay [2] was “inactive” each time.
With `COc1cccc(CN(C(=O)CC(C)(C)C)[C@H]2C[C@H](C(=O)N3CCNCC3)N(Cc3ccc4c(c3)OCO4)C2)c1`, the Potency entry in assay [1] and in assay [2] was “inactive” each time.
On to `Nc1c(S(=O)(=O)c2ccccc2)c2nc3ccccc3nc2n1-c1ccc(F)cc1`, for which the Potency entry in assay [1] and in assay [2] was “inactive” in each case.
Consider `Cc1nc(-c2cn3c(n2)-c2ccc(-c4cnn(C(C)(C)C(N)=O)c4)cc2OCC3)n(C(C)C)n1`, for which the Potency entry in assay [1] and in assay [2] was “inactive” in each case.
Take `CC(=O)O[C@@H]1C[C@@]23C[C@@]24CC[C@H](O[C@@H]2OC[C@H](O)[C@H](O)[C@H]2O)C(C)(C)[C@@H]4CC[C@H]3[C@]2(C)[C@@H](O)C34O[C@H](C[C@@H](C)[C@@H]3[C@@]12C)[C@@H](C(C)(C)O)O4`: the Potency entry in assay [1] and in assay [2] was “inactive” throughout.
Take `C=C1C(=O)O[C@@H]2C=C(COC(C)=O)CC/C=C(\CO)CC[C@@H]12`: the Potency result in assay [1] and in assay [2] was “inactive” in each case.
For `N#CSc1cc(SC#N)c(N)nc1N`, the Potency entry in assay [1] and in assay [2] was “inactive” in each case.
Regarding `CC(=O)OC(C)(C)/C=C/C(=O)[C@](C)(O)[C@H]1C(O)C[C@@]2(C)[C@@H]3CC=C4[C@@H](C=C(O[C@@H]5O[C@H](CO)[C@@H](O)[C@H](O)[C@H]5O)C(=O)C4(C)C)[C@]3(C)C(=O)C[C@]12C` (stereo not given in full), the Potency result in assay [1] and in assay [2] was “inactive” throughout.
Regarding `O=C(NCCN1CCN(c2cccc3ccc(O)cc23)CC1)c1ccc(F)cc1`, the Potency entry in assay [1] and in assay [2] was “inactive” throughout.
Consider `CC(=O)NC(C(=O)O[C@H]1CCC(C)(C)[C@@H]2CC=C3C(=O)OCC3(O)[C@@]12C)C(C)C` (stereo not given in full), for which the Potency result in assay [1] and in assay [2] was “inactive” throughout.
